PubChem BioAssay AID651965 (National Center for Advancing Translational Sciences (NCATS), 2013)
Hit rate of the full screen: of about 340,000 compounds, about 6,400 (1.9%) were called active. Inconclusive results (about 4%) are left out. The call rests on the fitted dose curve; in most records, active means well fitted falling curve with a large enough effect; inconclusive means small, poorly fitted or top-dose-only effect; inactive means no such curve, though single readings can be large or run the other way. Only a selection was taken, and actives are over-represented in it overall.

Each compound was assayed against ATP-dependent Clp protease proteolytic subunit (Bacillus subtilis (strain 168)) (UniProt P80244) (assay: qHTS Assay for Activators of ClpP). Conditions: purified B. subtilis ClpP, FRET peptide cleavage, 20 min; series mostly up to 57.5 µM; activity change, negative = active: at the top concentration.
Summary of the method: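 Buffer: 100 mM Tris/HCl pH8, 100 mM KCl, 0.05% low protease BSA, 2.5% glycerol, 0.01% Tween-20. ClpP 10 microg/mL final; 20 min RT; delta FRET normalized to ADEP and DMSO controls.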
Further: the source files actives as falling curves though it sought activators and does not explain the sign; nearly all actives have a fitted effect of over 65% in size.
Potency means the concentration at half of the fitted maximal effect.

Sequence of ATP-dependent Clp protease proteolytic subunit (Bacillus subtilis (strain 168)) (P80244 whole entry, looked up): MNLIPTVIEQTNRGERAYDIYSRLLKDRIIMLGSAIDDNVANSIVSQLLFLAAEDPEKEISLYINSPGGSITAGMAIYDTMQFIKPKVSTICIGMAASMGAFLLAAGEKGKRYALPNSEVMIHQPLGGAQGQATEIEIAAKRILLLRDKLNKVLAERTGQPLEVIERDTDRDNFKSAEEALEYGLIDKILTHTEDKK

Activity change, negative = active, inactive:
CCOC(=O)CN1CCC(c2ccccc2)CC1 -2.84%
CN(C)CCNC(=O)c1cccc(-c2cnc3c(NC=O)cc(-c4cccc(C(F)(F)F)c4)cn23)c1 -17.7%
SCc1nc2ccc(Cl)cc2[nH]1 -5.53%
CN(CC(=O)NCCc1ccccn1)S(=O)(=O)c1ccc(Cl)cc1 -0.111%
CCOc1ccc(-c2cc3nc(C4CCN(C(=O)OC(C)(C)C)CC4)c(C(=O)Nc4cccc(CC)c4)cn3n2)cc1 4.44%
CN(C)c1ccc(-c2nnc(-c3cccnc3)o2)cc1 0.624%
O=C(COC(=O)/C=C/c1ccc(Cl)cc1)NC1CCS(=O)(=O)C1 (configuration not stated) -0.845%
O=C(Nc1cccc2ccccc12)c1[nH]c(-c2ccccc2)c2c1C(=O)N(C1CC1)C2=O 1.62%
Cc1cc(NC(=O)CSc2nc3ccccc3n2CC(C)C)no1 -2.44%
COC(=O)c1ccc2nc(-c3cccc(Br)c3)c(Cc3ccccc3C(F)(F)F)n2c1 -11.9%
CC(CN1CCOCC1)OC(=O)c1ccc(C(C)(C)C)cc1 (configuration not stated) -2.55%
Cc1ccnc(NC(=O)c2ccoc2C)c1 0.724%
CCCCc1nc2ccc(F)cc2cc1C -3.04%
COc1ccc(C(C)(O)c2nc(-c3cc(F)cc(F)c3)cs2)cc1 (configuration not stated) 0.362%
O=C(OCC(=O)N1CCN(C(=O)c2ccco2)CC1)c1cccc(O)c1 -2.53%
O=C(Nc1cc(Br)ccc1F)c1nc[nH]c1C(=O)NCc1ccccc1 181%
N#Cc1ccccc1-n1c(N)c(C(=O)N2CCCC2)sc1=S -4.07%
CCc1ccc(OCCCn2c(CCCNC(=O)C3CCCCC3)nc3ccccc32)cc1 1.41%
Cn1c(=O)c2c(n3c4ccccc4nc13)NC(=O)CC2c1cccc(Cl)c1 (configuration not stated) 4.02%
CC(=O)c1ccc(Nc2nc(C(N)c3ccccc3Cl)cs2)cc1 (configuration not stated) -11.1%
O=C(c1ccc(CSc2ccccc2)cc1)N1CCCCCC1 3.91%
COc1ccccc1CNc1nc(Nc2ccccc2Cl)c2sccc2n1 -20.5%
COc1ccc(N2CCN(C(=O)CSc3nnc4ncccn34)CC2)cc1 -0.882%
CCCCNC(=O)C[C@@H]1C[C@@]2(C(=O)OCC)CCC=C2N(Cc2cccc3ccccc23)C1=O 0.695%
Cc1cccc(Cn2c(=O)n(CCC(=O)NCCc3ccc(Cl)cc3)c(=O)c3sccc32)c1 -1.47%
Cc1ccc(CSc2nc3cccnc3n2Cc2ccc(C(=O)NC3CC3)cc2)cc1 -21.3%
CCOCCC(=O)Nc1ccc2c(c1)c(=O)n(C)n2-c1ccc2ccccc2c1 -28.6%
CCCCc1c(-c2ccc(Cl)cc2)ncn1CCc1ccccc1OC -1.38%
CC1(C)O[C@H]2CC(=O)OCC23[C@H]2CC[C@@]4(C)[C@H](c5ccoc5)OC(=O)[C@H]5O[C@]54[C@]2(C)C(=O)C[C@@H]13 (some centres not stated) -0.868%
C#Cc1ccc(NC(=O)C2(C)CCN2C(=O)Cc2ccc(-c3ccccc3)cc2)cc1 (configuration not stated) 0.114%
Cc1ccc(-c2nc3c(C)cc(Br)cn3c2Cc2ccccc2)cc1 -4.79%
OC(c1nnc(-c2ccccc2)o1)c1cccs1 (configuration not stated) -0.78%
CN(C)Cc1cn(-c2ccccc2)nc1-c1ccccc1 -5.99%
CN(C)c1ccc(/C=C/c2sc3ccccc3[n+]2C)cc1 0.862%
O=S1(=O)CC(N2CCN(Cc3ccccc3F)CC2)CN1Cc1cn(Cc2ccccc2)nn1 (configuration not stated) 0.896%
CN(/N=C/c1ccccc1)C(=S)c1ccccc1 -1.22%
Cn1c(Nc2ccc(F)cc2)nc2cc(-c3ccsc3)sc2c1=O -19.8%
CC(=O)N1CCN(c2ccc(NCc3ccc(C(C)C)cc3)cc2)CC1 -2.79%
CCOC(=O)CSc1nnc(CNC(=O)c2cccs2)n1-c1cc(OC)ccc1OC -0.328%
CCCn1c(=O)c(C(=O)Nc2cc(C)ccn2)c(O)c2ccccc21 -18%
COc1cccc(C(=O)OCc2cc(=O)oc3c(C)c(C)ccc23)c1OC 2.05%
CN(Cc1ccccc1F)c1cc2c(c3c1ccn3C)C1CCC2O1 (configuration not stated) -8.78%
O=C(O)c1ccc(Cn2c(SCc3ccc(F)cc3)nc3ccncc32)cc1 -6.24%
CN(C)c1cc[n+](Cc2ccccc2)cc1 -0.0614%
CCn1c(=O)c(C(=O)NCc2ccc3c(c2)OCO3)c(O)c2ccccc21 -2.41%
Cc1nn(CC(=O)N2CCN(c3cccc(C(F)(F)F)c3)CC2)c(=O)c2cc3sccc3n12 -1.4%
NNc1nc2c(Cl)cccc2s1 -9.24%
O=C(O)Cc1ccc(NC(=O)Nc2cccc3ccccc23)cc1 -8.87%
CCN1C(=O)[C@H]2[C@@H](c3ccc(C(F)(F)F)cc3)N[C@]3(CCCN(Cc4ccc(Br)cc4)C3=O)[C@H]2C1=O -0.527%
CCCC(=O)Nc1ccc(C(=O)N/N=C/c2ccc[nH]2)cc1 1.82%

Potency, active:
Cc1cccc2cc(C#N)c(N3CCCC3)nc12 28.2 µM
COC(=O)c1cnn2c(C(F)(F)F)cc(-c3ccco3)nc12 28.2 µM
COc1cccc2c(C)c(C(=O)O)[nH]c12 25.1 µM
Cc1cccc(-n2c(N)c(C(=O)N3CCN(C)CC3)sc2=S)c1 17.8 µM
NC(=O)CSC1=Nc2ccccc2C2=NC(CCC(=O)NCc3ccc(F)cc3)C(=O)N12 (configuration not stated) 28.2 µM
CCc1cc(=O)oc2cc(C)cc(OC(C)C(=O)O)c12 (configuration not stated) 3.55 µM
CC1=C2C(=O)OC(c3ccoc3)C2(C)CCC1 (configuration not stated) 25.1 µM
O=C1CCCN1CCCNc1ncnc2c1[nH]c1ccccc12 22.4 µM
O=c1cc(CN2CCN(S(=O)(=O)/C=C/c3ccccc3)CC2)c2ccc(O)cc2o1 10 µM
CCN1C(=O)[C@H]2[C@@H](c3ccc(SC4CCCCC4)c(OC)c3)N[C@@](Cc3ccccc3)(C(=O)OC)[C@H]2C1=O 35.5 µM
FC(F)(F)c1cccc(-c2cc3ccccc3nc2N2CCCC2)c1 31.6 µM
CCS(=O)(=O)Nc1cccc(-c2cc(-c3ccccc3)c3cc(C)ccc3n2)c1 31.6 µM
